Compound: Cc1ccc(-c2ccc3c(ccc4sc5c(c43)NC[C@@H](C)NC5=O)n2)cn1
Assay: kinase activity remaining relative to vehicle control; higher = less inhibition
Procedure: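 In vitro radiometric kinase profiling of the MK2 inhibitor PF-3644022 at 0.1, 1 and 10 µM against a panel of kinases (MRC International Centre for Kinase Profiling, Dundee). Read-out is % kinase activity remaining relative to the vehicle control, mean of n=2.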

UniProt O00141, sequence (O00141 whole entry, looked up): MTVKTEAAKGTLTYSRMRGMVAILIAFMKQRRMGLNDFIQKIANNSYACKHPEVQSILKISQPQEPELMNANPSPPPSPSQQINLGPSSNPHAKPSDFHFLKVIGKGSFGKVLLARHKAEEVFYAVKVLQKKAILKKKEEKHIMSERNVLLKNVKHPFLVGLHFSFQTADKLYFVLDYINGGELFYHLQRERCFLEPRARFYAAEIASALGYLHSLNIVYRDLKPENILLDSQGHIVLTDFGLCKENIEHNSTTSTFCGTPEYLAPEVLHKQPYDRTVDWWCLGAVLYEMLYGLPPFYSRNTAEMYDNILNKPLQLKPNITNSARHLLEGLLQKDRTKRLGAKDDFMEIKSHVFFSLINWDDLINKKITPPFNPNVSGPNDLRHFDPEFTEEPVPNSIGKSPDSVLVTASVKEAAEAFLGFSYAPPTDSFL
UniProt Q9H2X6, sequence (Q9H2X6 whole entry, looked up): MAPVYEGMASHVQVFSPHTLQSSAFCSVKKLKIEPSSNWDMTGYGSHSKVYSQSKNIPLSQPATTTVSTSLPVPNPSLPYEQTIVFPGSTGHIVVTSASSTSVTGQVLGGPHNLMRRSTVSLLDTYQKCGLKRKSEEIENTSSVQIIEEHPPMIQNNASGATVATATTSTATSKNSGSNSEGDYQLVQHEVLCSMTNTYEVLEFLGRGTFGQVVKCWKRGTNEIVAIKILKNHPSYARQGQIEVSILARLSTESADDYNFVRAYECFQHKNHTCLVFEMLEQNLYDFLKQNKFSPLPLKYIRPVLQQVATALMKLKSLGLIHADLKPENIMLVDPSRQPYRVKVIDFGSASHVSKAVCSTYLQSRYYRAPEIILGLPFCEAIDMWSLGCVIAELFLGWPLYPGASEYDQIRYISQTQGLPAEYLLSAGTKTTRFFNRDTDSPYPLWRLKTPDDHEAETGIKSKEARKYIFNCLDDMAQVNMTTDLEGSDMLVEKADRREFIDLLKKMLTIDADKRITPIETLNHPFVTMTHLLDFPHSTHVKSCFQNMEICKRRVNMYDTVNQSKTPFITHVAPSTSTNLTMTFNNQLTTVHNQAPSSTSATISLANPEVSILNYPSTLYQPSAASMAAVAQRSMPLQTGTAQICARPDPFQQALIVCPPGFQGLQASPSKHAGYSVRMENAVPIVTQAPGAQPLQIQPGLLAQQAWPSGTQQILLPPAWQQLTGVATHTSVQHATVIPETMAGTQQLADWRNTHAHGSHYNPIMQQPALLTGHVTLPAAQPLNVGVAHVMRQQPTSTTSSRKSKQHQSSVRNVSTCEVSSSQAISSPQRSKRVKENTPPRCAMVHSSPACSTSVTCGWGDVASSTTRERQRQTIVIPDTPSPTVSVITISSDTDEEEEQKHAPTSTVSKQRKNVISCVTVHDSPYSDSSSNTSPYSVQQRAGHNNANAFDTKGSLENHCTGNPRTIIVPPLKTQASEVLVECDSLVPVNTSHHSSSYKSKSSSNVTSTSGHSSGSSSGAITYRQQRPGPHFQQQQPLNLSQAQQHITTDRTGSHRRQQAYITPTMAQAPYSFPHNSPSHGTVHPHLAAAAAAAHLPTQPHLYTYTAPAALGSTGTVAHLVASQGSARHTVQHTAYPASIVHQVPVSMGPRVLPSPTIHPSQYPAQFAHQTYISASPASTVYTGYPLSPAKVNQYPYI
UniProt Q86Z02, sequence (Q86Z02 whole entry, looked up): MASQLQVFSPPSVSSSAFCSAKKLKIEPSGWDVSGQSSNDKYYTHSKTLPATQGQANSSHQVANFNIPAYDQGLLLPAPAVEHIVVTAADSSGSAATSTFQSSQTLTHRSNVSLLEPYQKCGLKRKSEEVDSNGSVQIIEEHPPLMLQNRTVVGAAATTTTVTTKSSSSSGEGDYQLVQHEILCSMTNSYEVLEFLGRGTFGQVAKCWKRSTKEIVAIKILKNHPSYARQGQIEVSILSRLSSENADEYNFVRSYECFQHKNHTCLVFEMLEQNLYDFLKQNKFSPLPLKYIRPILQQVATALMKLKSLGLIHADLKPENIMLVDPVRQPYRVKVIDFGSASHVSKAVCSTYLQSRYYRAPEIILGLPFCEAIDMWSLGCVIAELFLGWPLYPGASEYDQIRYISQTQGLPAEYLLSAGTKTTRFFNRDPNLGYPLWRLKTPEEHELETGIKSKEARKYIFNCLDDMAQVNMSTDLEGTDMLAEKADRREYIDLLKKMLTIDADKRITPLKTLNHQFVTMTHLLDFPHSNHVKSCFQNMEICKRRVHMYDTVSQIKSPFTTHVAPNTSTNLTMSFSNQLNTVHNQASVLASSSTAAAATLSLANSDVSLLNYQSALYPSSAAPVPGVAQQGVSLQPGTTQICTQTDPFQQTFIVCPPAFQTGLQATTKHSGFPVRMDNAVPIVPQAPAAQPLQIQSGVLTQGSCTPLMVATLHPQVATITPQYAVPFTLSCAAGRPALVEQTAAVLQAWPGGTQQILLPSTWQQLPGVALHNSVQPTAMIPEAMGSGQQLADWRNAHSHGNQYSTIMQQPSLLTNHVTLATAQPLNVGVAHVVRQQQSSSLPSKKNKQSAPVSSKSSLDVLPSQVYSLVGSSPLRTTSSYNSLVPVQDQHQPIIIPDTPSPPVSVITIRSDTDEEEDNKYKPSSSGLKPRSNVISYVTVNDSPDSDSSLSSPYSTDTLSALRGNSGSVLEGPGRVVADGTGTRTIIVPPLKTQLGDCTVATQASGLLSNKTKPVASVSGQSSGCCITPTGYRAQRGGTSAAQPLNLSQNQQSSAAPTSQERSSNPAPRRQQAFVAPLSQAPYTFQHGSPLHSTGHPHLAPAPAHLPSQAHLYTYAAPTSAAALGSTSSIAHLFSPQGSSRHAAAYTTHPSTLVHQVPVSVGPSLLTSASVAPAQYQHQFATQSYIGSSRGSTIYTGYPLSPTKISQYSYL
UniProt P16234, sequence (P16234 whole entry, looked up): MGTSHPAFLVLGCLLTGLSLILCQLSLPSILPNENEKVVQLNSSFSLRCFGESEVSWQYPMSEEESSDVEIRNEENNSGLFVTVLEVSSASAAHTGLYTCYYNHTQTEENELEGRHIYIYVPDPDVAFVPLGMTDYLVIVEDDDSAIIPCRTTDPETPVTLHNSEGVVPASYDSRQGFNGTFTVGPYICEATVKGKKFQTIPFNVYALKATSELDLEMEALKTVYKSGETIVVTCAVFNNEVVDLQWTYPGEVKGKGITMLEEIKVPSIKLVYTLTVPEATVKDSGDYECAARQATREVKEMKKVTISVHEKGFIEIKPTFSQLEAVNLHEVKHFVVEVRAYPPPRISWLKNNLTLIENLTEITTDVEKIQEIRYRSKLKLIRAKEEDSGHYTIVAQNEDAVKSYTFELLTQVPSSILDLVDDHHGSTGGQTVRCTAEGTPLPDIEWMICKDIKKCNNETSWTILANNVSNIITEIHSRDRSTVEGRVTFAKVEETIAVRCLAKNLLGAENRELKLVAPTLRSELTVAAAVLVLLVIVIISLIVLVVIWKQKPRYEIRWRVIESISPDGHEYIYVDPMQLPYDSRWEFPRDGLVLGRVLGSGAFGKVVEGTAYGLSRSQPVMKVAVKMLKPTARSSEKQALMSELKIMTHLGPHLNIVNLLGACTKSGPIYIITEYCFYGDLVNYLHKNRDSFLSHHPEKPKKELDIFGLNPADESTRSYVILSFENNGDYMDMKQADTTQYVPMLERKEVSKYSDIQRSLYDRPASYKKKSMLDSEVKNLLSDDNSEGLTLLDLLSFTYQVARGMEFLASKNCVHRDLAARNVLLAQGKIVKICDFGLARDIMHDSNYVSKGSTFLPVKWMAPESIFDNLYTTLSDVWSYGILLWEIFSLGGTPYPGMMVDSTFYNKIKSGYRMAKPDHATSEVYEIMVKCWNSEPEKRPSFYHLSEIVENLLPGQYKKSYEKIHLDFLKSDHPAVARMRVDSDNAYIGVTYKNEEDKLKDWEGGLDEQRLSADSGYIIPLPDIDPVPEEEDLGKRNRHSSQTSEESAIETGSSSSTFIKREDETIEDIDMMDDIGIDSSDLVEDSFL
UniProt P12931, sequence (P12931 whole entry, looked up): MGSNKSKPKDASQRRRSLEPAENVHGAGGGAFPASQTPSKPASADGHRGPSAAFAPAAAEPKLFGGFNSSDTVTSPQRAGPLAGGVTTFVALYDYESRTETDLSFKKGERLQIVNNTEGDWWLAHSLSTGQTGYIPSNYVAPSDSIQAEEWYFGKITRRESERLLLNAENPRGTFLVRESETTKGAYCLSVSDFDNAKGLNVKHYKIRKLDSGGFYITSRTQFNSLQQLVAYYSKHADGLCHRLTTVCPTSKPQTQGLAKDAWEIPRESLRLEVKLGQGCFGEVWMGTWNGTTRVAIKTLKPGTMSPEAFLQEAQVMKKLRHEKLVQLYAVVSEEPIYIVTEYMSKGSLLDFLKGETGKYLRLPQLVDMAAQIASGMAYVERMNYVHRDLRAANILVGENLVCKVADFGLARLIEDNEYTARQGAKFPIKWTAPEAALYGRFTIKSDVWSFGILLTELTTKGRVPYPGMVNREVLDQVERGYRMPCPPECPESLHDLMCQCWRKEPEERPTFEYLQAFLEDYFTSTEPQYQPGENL
UniProt O96013, sequence (O96013 whole entry, looked up): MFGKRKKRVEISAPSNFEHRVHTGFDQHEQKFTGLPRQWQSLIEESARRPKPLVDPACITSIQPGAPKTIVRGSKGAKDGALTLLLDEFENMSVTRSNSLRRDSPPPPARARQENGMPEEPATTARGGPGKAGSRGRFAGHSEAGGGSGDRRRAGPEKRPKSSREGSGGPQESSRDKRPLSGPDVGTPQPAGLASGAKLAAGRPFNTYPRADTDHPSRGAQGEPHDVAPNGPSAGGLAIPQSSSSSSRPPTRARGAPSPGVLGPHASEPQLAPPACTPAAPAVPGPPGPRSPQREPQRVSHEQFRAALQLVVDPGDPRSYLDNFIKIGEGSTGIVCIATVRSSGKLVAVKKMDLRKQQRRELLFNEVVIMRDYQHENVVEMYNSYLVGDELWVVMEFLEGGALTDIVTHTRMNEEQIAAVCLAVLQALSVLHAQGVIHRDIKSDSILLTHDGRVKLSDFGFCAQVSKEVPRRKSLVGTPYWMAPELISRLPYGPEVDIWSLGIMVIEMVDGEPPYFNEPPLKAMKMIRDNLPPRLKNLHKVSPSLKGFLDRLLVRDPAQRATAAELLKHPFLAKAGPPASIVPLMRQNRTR

Target | kinase activity remaining (inhibitor concentration 0.1 µM) [%] | kinase activity remaining (inhibitor concentration 1 µM) [%] | kinase activity remaining (inhibitor concentration 10 µM) [%]
PAK6 (UniProt Q9NQU5) | 117 | 106 | 116
HIPK2 (UniProt Q9H2X6) | 123 | 113 | 78
SGK1 (UniProt O00141) | 116 | 112 | 112
PDGFRA (UniProt P16234) | 104 | 108 | 104
PAK4 (UniProt O96013) | 103 | 88 | 82
p38 delta MAPK | 108 | 103 | 94
NEK2a (UniProt P51955) | 108 | 99 | 88
WNK1 (UniProt Q9H4A3) | 113 | 108 | 119
Src (UniProt P12931) | 110 | 116 | 100
TrkA (UniProt P04629) | 121 | 100 | 83
HIPK1 (UniProt Q86Z02) | 111 | 104 | 130
JAK2 (UniProt O60674) | 101 | 102 | 79
p38 beta MAPK | 118 | 126 | 117
